# Reference: PubChem BioAssay AID1698 (The Scripps Research Institute Molecular Screening Center, 2009)
# This is one part of the list. Unmarked numbers belong to inactive results. Calls of active or inactive are those of the source.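 The calls were made as follows: active = activation above the solvent-only control wells' mean plus 3 SD (cut at about 11% in these data); inactive = the rest.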
# Target: Neuropeptide Y receptor type 2 (Homo sapiens) (UniProt P49146)
# Experiment: NPY-Y2 direct agonists without NPY, counter-screen for NPY-Y1 potentiator project, cell-based, fluorescence (AID 1698);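 also: 0% = DMSO with isoproterenol and 100% = 40 nM NPY maximal response; agonism lowers cAMP so well fluorescence drops in active wells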
# Settings: HEK293 Y2-CNGC, membrane potential fluorescence, agonist mode; at 3.6 µM; stronger effect = higher value
# Sequence of Neuropeptide Y receptor type 2 (Homo sapiens) (P49146 whole entry, looked up): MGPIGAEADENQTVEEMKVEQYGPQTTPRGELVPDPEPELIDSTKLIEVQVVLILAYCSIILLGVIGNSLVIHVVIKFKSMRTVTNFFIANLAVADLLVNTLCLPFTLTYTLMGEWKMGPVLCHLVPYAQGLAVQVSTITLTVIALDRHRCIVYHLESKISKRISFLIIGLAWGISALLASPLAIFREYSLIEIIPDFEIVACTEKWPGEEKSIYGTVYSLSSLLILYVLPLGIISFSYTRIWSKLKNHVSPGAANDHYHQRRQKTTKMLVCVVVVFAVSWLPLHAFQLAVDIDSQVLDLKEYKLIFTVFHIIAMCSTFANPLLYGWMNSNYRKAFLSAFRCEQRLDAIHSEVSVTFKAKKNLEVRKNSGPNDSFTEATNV
row,SMILES,activation
1,O=C1/C(=C/c2coc3ccc(O)cc3c2=O)SC(=S)N1c1ccccc1,15.2% (active)
2,CC(=O)c1ccc(NC(=O)C2CC(=O)Nc3nc4ccccc4n32)cc1 (stereo unspecified),34.2% (active)
3,CC1=C/C(=N\OS(=O)(=O)c2ccccc2)C=CC1=O,26.8% (active)
4,O=C(Nc1ccc2c(c1)CCC2)c1cccc(S(=O)(=O)Nc2ccccc2Cl)c1,10.3% (active)
5,CSc1nc(-c2ccco2)nn1C(=O)c1ccccc1Cl,26% (active)
6,O=C(Nc1ccccc1C(F)(F)F)c1cc(-c2ccc(O)cc2)on1,-2.58%
7,O=C(c1cccs1)N1CCN(C(=O)N2CCOCC2)CC1,-9.63%
8,O=[N+]([O-])c1cc(Cl)cc(/C=N/NC(=S)Nc2cc(S(=O)(=O)N3CCOCC3)ccc2Cl)c1O,63.2% (active)
9,COC(=O)c1ccc(NC(=O)CN(c2ccc(C)cc2)S(=O)(=O)c2c(C)n[nH]c2C)cc1,47% (active)
10,Cc1cccc(OCC(O)CN2CCN(CCN3C(=O)c4cccc5cccc(c45)C3=O)CC2)c1C (stereo unspecified),63% (active)
11,COCCn1nnnc1C(c1ccccc1Cl)N1CCN(c2ccccc2OC)CC1 (stereo unspecified),6.66%
12,Cc1ccccc1NCC(=O)N/N=C\c1ccc([N+](=O)[O-])s1,39.5% (active)
13,N#Cc1ccc(C(=O)Nc2nc(-c3cccs3)c(C(=O)C(F)(F)F)s2)cc1,0.24%
14,CN1C(=O)c2ccccc2C(C(=O)NCCCN2CCCC2)C1c1c[nH]c2ccccc12 (stereo unspecified),-0.28%
15,CCn1c2ccccc2c2cc(NC(=O)Nc3ccc([N+](=O)[O-])cc3C)ccc21,23.4% (active)
16,COC(=O)c1sc(-c2ccc(C(C)(C)C)cc2)cc1NC(=O)/C=C/C(=O)O,22.8% (active)
